# According to PubChem BioAssay (Tox21):
# Results filed as inconclusive are left out. A call without a number means that no potency is given here. Unmarked numbers belong to inactive results. The source made the active and inactive calls. Unless noted, the call rests on the fitted dose curve; in most records, active means well fitted curve in the direction sought with a large enough effect in the repeat runs; inconclusive means weak or mixed curves; inactive means no such curve, though single readings can be large; an effect the other way counts as inactive or inconclusive.
# Legend:
# [1] = target: Retinoic acid receptor RXR-alpha (Homo sapiens) (UniProt P19793); test: qHTS assay to identify small molecule agonists of the RXR signaling pathway (AID 1159527; calls by dose curve; further: nearly all actives have a fitted effect of over 35% in size)
# Chain of Retinoic acid receptor RXR-alpha (Homo sapiens) (P19793 whole entry, looked up): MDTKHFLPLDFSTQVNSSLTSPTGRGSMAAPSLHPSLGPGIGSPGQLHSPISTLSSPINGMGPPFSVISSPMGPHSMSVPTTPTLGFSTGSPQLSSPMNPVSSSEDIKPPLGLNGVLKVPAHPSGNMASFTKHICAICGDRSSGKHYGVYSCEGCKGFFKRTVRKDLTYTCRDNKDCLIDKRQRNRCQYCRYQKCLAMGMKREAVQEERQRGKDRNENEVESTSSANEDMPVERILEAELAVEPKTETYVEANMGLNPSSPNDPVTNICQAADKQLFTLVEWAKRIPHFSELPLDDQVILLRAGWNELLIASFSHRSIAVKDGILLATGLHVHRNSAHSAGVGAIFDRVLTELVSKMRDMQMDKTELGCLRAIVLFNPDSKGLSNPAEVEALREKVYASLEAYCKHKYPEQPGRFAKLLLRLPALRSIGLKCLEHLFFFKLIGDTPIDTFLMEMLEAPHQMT
# Procedure, shortened: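 qHTS of the Tox21 10K library in GeneBLAzer RXR-alpha HEK 293T cells carrying a beta-lactamase reporter […]; 16 hr treatment, 9-cis retinoic acid as agonist control, FRET read-out.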
# [2] = qHTS assay to identify small molecule agonists of the RXR signaling pathway - cell viability counter screen (AID 1159529); further: series mostly up to about 77 µM; nearly all actives have a fitted effect of over 50% in size
# Procedure, shortened: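 Cell viability is measured by CellTiter-Glo luminescence, 30 min at room temperature, in wells already read for beta-lactamase. Engineered HEK 293T cells (RXR-alpha-UAS-bla) are dosed 16 hr at 37 C. Tetraoctyl ammonium bromide serves as positive control.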
# [3] = qHTS assay to identify small molecule antagonists of the retinoid acid receptor (RAR) signaling pathway - cell viability counter screen (AID 1159551); further: nearly all actives have a fitted effect of over 35% in size
# Procedure, shortened: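 ATP-based viability, C3RL4 cells, 6 h at 37 C with 1 uM final retinol co-added after compound; luminescence read 30 min post CellTiter-Glo, RT.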
# [4] = qHTS assay to identify small molecule agonists of the retinoic acid receptor (RAR) signaling pathway (AID 1159553)
# Procedure, shortened: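 Quantitative high-throughput format: the Tox21 10K library was tested on C3RL4 RARE-luciferase cells for 6 hr at 37 C and 5% CO2, with luminescence measured after a 30 min room-temperature reagent step.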
# [5] = qHTS assay to identify small molecule antagonists of the estrogen related receptor (ERR) signaling pathway from Tox21 library - cell viability counter screen (AID 1224834); further: nearly all actives have a fitted effect of over 30% in size
# Procedure, shortened: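 Compounds in DMSO were pinned onto ERR cells that had been incubated for 6 h, and the plates were held at 37 C for 17.5 h. CellTiter-Fluor reagent was then added and fluorescence was measured after 30 min.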
# [6] = target: Luciferin 4-monooxygenase (Photinus pyralis) (UniProt P08659); test: qHTS assay to identify small molecule inhibitors of firefly luciferase (AID 1224835); further: nearly all actives have a fitted effect of over 25% in size; further: potency means the concentration at half of the fitted maximal effect
# Chain of Luciferin 4-monooxygenase (Photinus pyralis) (P08659 whole entry, looked up): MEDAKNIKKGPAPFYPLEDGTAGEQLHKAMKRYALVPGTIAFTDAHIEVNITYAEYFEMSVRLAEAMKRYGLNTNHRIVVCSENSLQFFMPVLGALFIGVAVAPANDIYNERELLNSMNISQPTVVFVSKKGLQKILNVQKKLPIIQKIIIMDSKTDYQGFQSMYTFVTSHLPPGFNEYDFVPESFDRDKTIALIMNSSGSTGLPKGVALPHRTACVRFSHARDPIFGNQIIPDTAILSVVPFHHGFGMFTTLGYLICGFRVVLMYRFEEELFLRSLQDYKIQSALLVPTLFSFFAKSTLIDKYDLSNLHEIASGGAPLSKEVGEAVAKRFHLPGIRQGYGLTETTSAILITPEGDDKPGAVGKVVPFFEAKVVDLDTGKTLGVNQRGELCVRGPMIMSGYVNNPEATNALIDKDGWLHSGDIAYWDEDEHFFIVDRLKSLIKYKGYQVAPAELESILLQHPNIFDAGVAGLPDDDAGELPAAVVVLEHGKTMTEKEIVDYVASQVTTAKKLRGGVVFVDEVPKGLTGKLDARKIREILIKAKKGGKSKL
# Procedure, shortened: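 Biochemical qHTS: compounds run as interplate titrations against purified firefly enzyme, with D-luciferin and ATP each at its KM concentration. Light output recorded by CCD imaging.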
# [7] = qHTS assay to identify small molecule agonists of the constitutive androstane receptor (CAR) signaling pathway - cell viability counter screen (AID 1224836); further: series mostly up to about 92 µM; nearly all actives have a fitted effect of over 45% in size
# Procedure, shortened: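 Counter screen multiplexed with the CAR reporter readout: HepG2 cells co-transfected with hCAR and the CYP2B6-2.2kb construct receive a 15-concentration compound series and 0.75 uM PK11195 (final), then CellTiter-Fluor fluorescence is read after 23 h.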
# [8] = qHTS assay to identify small molecule antagonists of the constitutive androstane receptor (CAR) signaling pathway - cell viability counter screen (AID 1224837); further: series mostly up to about 92 µM; nearly all actives have a fitted effect of over 45% in size
# Procedure, shortened: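 Cells are seeded, rested 4 hr at 37 C/5% CO2, dosed with compound (15-point series) and 50 nM CITCO, incubated a further 23 hr, and then CellTiter-Fluor reagent is added before fluorescence is read. The line is HepG2 with stable hCAR and CYP2B6-2.2kb.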
# [9] = target: Nuclear receptor subfamily 1 group I member 3 (Homo sapiens) (UniProt Q14994); test: qHTS assay to identify small molecule antagonists of the constitutive androstane receptor (CAR) signaling pathway (AID 1224838);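 further: HepG2 cells stably expressing hCAR with CYP2B6 luciferase reporter stimulated by CITCO; nearly all actives have a fitted effect of over 40% in size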
# Chain of Nuclear receptor subfamily 1 group I member 3 (Homo sapiens) (Q14994 whole entry, looked up): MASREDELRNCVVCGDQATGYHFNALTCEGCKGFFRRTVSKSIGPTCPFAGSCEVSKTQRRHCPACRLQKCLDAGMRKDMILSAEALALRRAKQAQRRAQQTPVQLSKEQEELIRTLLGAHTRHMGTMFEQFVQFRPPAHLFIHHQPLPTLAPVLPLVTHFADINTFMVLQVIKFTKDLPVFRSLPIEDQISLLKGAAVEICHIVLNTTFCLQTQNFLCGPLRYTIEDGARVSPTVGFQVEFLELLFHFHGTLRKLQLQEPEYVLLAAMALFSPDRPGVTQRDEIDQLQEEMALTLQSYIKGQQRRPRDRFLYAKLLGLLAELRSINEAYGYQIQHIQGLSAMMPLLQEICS
# Procedure, shortened: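 Luminescence from a CYP2B6-2.2kb promoter reporter in hCAR-expressing HepG2 cells reflects CAR signaling. Cells received compounds at 15 concentrations and 50 nM CITCO (final), then incubated 24 h at 37 C/5% CO2.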
# [10] = target: Nuclear receptor subfamily 1 group I member 3 (Homo sapiens) (UniProt Q14994); test: qHTS assay to identify small molecule agonists of the constitutive androstane receptor (CAR) signaling pathway (AID 1224839); further: series mostly up to about 92 µM; nearly all actives have a fitted effect of over 15% in size
# Procedure, shortened: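 A 15-concentration quantitative screen uses HepG2 cells co-transfected stably with human CAR and CYP2B6-2.2kb reporter. Treatment lasts 24 h with 0.75 uM PK11195 final present; ONE-Glo luminescence is the signal.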
# [11] = qHTS assay to identify small molecule antagonists of the estrogen related receptor signaling pathway with the pleiotropic PPARgamma coactivator (PGC) from Tox21 10K library - cell viability counter screen (AID 1224840; active means well fitted cell-killing curve with a large enough effect in the repeat runs, not every such curve was filed as active; further: nearly all actives have a fitted effect of over 40% in size)
# Procedure, shortened: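 Cell viability is measured by CellTiter-Fluor fluorescence in PGC/ERR cells that receive compounds after a 6-hour attachment period and are then incubated 17.5 hours at 37 C.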
# [12] = qHTS assay to identify small molecule antagonists of the estrogen related receptor signaling pathway with the pleiotropic PPARgamma coactivator (PGC) from Tox21 10K library (AID 1224841; call rule not given here; further: series mostly up to about 92 µM; actives are mostly falling curves and most rising ones were filed inactive; nearly all actives have a fitted effect of over 50% in size)
# Procedure, shortened: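 Cells stably carrying the PGC/ERR reporter, seeded at 2,000 per well, received pin-transferred compounds 6 h post-plating. Exposure lasted 18 h at 37 C. Signal: One-Glo luminescence.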
# [13] = qHTS assay to identify small molecule agonists of the estrogen related receptor signaling pathway with the pleiotropic PPARgamma coactivator (PGC) from Tox21 10K library (AID 1224842); further: nearly all actives have a fitted effect of over 15% in size
# Procedure, shortened: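 PGC/ERR reporter cell line, 2,000 cells per well, incubated 6 h at 37 C before 23 nL compound in DMSO was added. After 18 h at 37 C, One-Glo luminescence read following 30 min at room temperature.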
# [14] = qHTS assay to identify small molecule agonists of the hypoxia (HIF-1) signaling pathway - cell viability counter screen (AID 1224844; calls by dose curve; further: nearly all actives have a fitted effect of over 50% in size)
# Procedure, shortened: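 Viability counter screen: HRE-bla ME-180 cells plated 5 hrs before compound addition, treated 17 hrs at 37C and 5% CO2, then CellTiter-Glo added after the FRET reporter read; luminescence after 30 min.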
# [15] = qHTS assay to identify small molecule agonists of H2AX (AID 1224845; active means well fitted activation curve with a large enough effect in the signal ratio in the repeat runs, not every such curve was filed as active; the % refers to the signal ratio)
# Procedure, shortened: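 Wild-type CHO-K1 cells, plated overnight, exposed 3hr at 37C to 15 concentrations (0.76% DMSO final). Lysed, then HTRF anti-pH2AX (S139) cryptate and anti-H2AX-d2 antibodies, 24 hr room temperature; 665/620 nm emission read.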
# [16] = qHTS assay to identify small molecule agonists of the hypoxia (HIF-1) signaling pathway (AID 1224846; active means well fitted activation curve with a large enough effect in the signal ratio in the repeat runs, not every such curve was filed as active; the % refers to the signal ratio)
# Procedure, shortened: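 Agonist mode reporter screen. ME-180 cells stably expressing bla under HRE control received test compounds in DMSO for 17 hrs (37C, 5% CO2), and beta-lactamase activity was then detected with the CCF4-AM FRET substrate.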
# [17] = qHTS assay to identify small molecule antagonists of the estrogen related receptor (ERR) signaling pathway from Tox21 library (AID 1224848); further: nearly all actives have a fitted effect of over 50% in size
# Procedure, shortened: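 Quantitative high-throughput format: ERR reporter cells (2,000/well) pre-incubated 6 h, treated 18 h at 37 C with compounds in DMSO alongside positive and negative controls, then read by ONE-Glo luminescence.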
# [18] = target: Thyrotropin receptor (Homo sapiens) (UniProt P16473); test: qHTS assay to identify small molecule agonists of the thyroid stimulating hormone receptor (TSHR) signaling pathway (AID 1224843; calls by dose curve; further: nearly all actives have a fitted effect of over 45% in size)
# Chain of Thyrotropin receptor (Homo sapiens) (P16473 whole entry, looked up): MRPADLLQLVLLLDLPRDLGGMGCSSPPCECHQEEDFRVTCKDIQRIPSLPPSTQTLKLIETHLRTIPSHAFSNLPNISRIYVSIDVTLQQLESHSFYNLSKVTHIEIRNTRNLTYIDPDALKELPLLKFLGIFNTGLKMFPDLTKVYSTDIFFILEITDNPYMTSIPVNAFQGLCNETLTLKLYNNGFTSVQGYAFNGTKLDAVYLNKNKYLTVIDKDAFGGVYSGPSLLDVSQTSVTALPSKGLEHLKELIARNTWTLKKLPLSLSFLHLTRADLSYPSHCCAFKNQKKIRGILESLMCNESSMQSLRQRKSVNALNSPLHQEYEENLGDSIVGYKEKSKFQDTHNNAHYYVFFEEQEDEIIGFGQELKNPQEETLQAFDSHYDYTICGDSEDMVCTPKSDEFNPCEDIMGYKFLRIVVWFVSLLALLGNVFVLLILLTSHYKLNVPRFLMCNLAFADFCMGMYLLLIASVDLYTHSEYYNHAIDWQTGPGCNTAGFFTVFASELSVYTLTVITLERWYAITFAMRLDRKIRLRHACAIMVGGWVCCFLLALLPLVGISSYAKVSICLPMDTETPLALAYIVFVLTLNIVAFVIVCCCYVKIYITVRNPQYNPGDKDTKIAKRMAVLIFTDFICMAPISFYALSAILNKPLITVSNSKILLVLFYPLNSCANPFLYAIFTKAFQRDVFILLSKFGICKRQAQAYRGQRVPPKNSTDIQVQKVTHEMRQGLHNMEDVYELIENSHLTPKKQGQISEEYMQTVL
# Procedure, shortened: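 Agonist-mode screen: TSHR HEK293 cells received test chemicals for half an hour at room temperature, then HTRF cAMP detection reagents for one hour prior to fluorescence measurement. Each chemical ran as a 15-concentration series, triplicated.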
# [19] = qHTS assay to identify small molecule agonists of H2AX - cell viability counter screen (AID 1224847; calls by dose curve; further: top concentration of the series differs between compounds; nearly all actives have a fitted effect of over 30% in size)
# Procedure, shortened: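 We seed wild-type CHO-K1 cells overnight, treat them for 3 hr at 37C with compounds in 15-concentration series, and quantify remaining viability by CellTiter-Glo luminescence.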
# [20] = qHTS assay to identify small molecule antagonists of the retinoic acid receptor (RAR) signaling pathway (AID 1159552; further: nearly all actives have a fitted effect of over 50% in size)
# Procedure, shortened: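 Quantitative HTS in C3RL4 RARE-luciferase reporter cells. Compounds were added with 1 uM (final) retinol; luminescence was read after 6 hr.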
Compound,Potency [1],outcome [2],outcome [3],Potency [4],outcome [5],Potency [6],outcome [7],outcome [8],Potency [9],Potency [10],outcome [11],outcome [12],outcome [13],outcome [14],outcome [15],outcome [16],Potency [17],outcome [18],outcome [19],outcome [20]
CC/C=C\CCOC(=O)c1ccccc1O,inactive,inactive,inactive,inactive,inactive,17.8 µM (active),inactive,inactive,inactive,inactive,inactive,inactive,inactive,inactive,inactive,inactive,inactive,–,–,–
Cc1c(NC(=O)c2cccnc2)c(=O)n(-c2ccccc2)n1C,inactive,inactive,inactive,inactive,inactive,inactive,inactive,–,inactive,inactive,inactive,–,–,inactive,inactive,–,–,inactive,inactive,–
O=C(O)CONC(=O)c1ccccc1,inactive,inactive,inactive,inactive,inactive,inactive,inactive,–,inactive,inactive,inactive,–,–,inactive,inactive,inactive,–,inactive,inactive,inactive
O=NN(CCCl)C(=O)NC1CCCCC1,inactive,inactive,inactive,inactive,inactive,inactive,inactive,inactive,inactive,inactive,inactive,–,–,inactive,inactive,inactive,–,inactive,inactive,–
COc1cc2c(cc1OC)C(=O)C(CC1CCN(Cc3ccccc3)CC1)C2 (stereo not drawn),inactive,inactive,inactive,inactive,inactive,inactive,inactive,inactive,inactive,inactive,inactive,inactive,–,inactive,inactive,inactive,inactive,–,inactive,–
CC1=C(C(=O)O)N2C(=O)[C@@H](NC(=O)[C@H](N)C3=CCC=CC3)[C@H]2SC1,inactive,inactive,inactive,inactive,inactive,inactive,inactive,–,inactive,inactive,–,–,–,–,inactive,–,–,inactive,inactive,inactive
COP(=O)(O)OP(=O)(O)OC,inactive,inactive,inactive,inactive,inactive,inactive,inactive,–,inactive,inactive,inactive,–,–,–,inactive,inactive,–,inactive,inactive,inactive
Cc1ccc(C)c([N+](=O)[O-])c1,inactive,inactive,inactive,inactive,inactive,inactive,inactive,–,inactive,inactive,inactive,–,–,–,inactive,inactive,–,inactive,inactive,inactive
